# Measured values: PubChem BioAssay AID540345 (The Scripps Research Institute Molecular Screening Center, 2011)
# A number with no mark means an inactive call. The rule behind the calls is not given here.
# System: Rolipram
# Test: selectivity profile over receptors, transporters, CYPs – biochemical, Ricerca HitProfilingScreen, CYP450, set 2, selectivity assay for GPR7 antagonist project, profiling panel (AID 540345)
# Conditions: Ricerca radioligand binding/CYP panel, at 10 µM, stronger effect = higher value
structure (smiles),measurement,value
COc1ccc(Oc2c(Cl)cnn(C3c4ccccc4-c4ccccc43)c2=O)cc1,inhibition,5%
